Measurements reported in paper PMC5540273 (PLoS ONE, 2017).

These compounds were tested on NEK9. Conditions: concentration: 1 μM, replicates: in singlicate; n = 1.
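Also: KINOMEscan kinase panel screen.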

Structure (SMILES)	%Inh [%]
CCCCc1nn2ncccc2c1-c1ccnc(Nc2ccc(N3CCN(C)CC3)cc2)n1 [GW684941]	0
Cc1ccc(S(=O)(=O)Nc2ccc(Nc3nccc(Nc4cccc5[nH]ncc45)n3)cc2)cc1 [GSK581271]	11
CN(C)Cc1ccc(-c2ccc3c(Nc4ccc(Oc5ccccn5)cc4)ccnc3c2)o1 [GW567148]	0
Cc1cccc(Nc2nc(N[C@H]3CCNC3)ncc2C(N)=O)c1.Cl [GSK2197149]	0
Cc1ccc(C(=O)N2CC[C@@H](O)C2)cc1-n1c(C)cc(OCc2ccc(F)cc2F)c(Br)c1=O	0
O=C(O)C(F)(F)F.O=C(O)C(F)(F)F.O=c1[nH]ccc2nc(N[C@@H]3CCCNC3)nc(Nc3ccc(S(=O)(=O)N4CCOCC4)cc3)c12 [GSK2177277]	14
Cc1ccc(C)c(NC(=O)NC2CCN(c3ccnc(Nc4ccc(F)cc4)n3)C2)c1 (centres unmarked) [GSK1379720]	0
Cc1cccc(NC(=O)Nc2ccc(Oc3ncnc4ccn(C)c34)cc2)c1	1
COc1ccc(-c2coc3ccc(-c4nnc(SCc5ccc(OC)c(C(F)(F)F)c5)o4)cc23)cc1	0
CC(C)c1nc(-c2cccc(NS(=O)(=O)c3c(F)cccc3F)c2F)c(-c2ccnc(Nc3ccc(N4CCOCC4)nc3)n2)s1 [GSK2008607]	93.6
O=C(Nc1cccc(-c2nn3ncccc3c2-c2ccnc(Nc3ccccc3)n2)c1)c1c(F)cccc1F [GSK198271]	8
O=c1[nH]cc(-c2ccc(N3CCOCC3)cc2)c2sc(-c3cn[nH]c3)cc12 [GSK2276055]	53
COC(=O)Nc1nc2cc(Oc3ccc(NC(=O)Nc4cc(C(F)(F)F)ccc4F)cn3)ccc2[nH]1.Cl.Cl [GW681170]	35
Cl.Cl.NCC(NCc1ccc(-c2ccnc3[nH]ccc23)s1)c1ccccc1 (centres unmarked) [GSK1321565]	6
CCS(=O)(=O)c1ccc(OC)c(Nc2nccc(-c3c(-c4cccc(NC(=O)c5c(F)cccc5F)c4)nn4ncccc34)n2)c1 [GSK326180]	10
COc1cccc(-c2ccc3c(NC(=O)C4CC4)n[nH]c3n2)c1 [SB-710903]	0

Structure (SMILES)	%Inh [%]
CSc1cccc2c(-c3ccncn3)c(-c3ccc(F)cc3)nn12 [GW514786]	1
COc1cc2c(cc1OCCN1CCNCC1)ncc1c3ccc(C#N)cc3[nH]c21	0
Cn1cc(-c2ccc3c(c2)CCN3C(=O)Cc2cccc(F)c2)c2c(N)ncnc21 [GSK2603358]	0
C[C@@H](Oc1cc(-n2cnc3cc(-c4ccnc(NCCS(C)(=O)=O)c4)ccc32)sc1C(N)=O)c1ccccc1Cl [GSK907232]	74
COc1cccc(C(=O)Nc2cccc(Oc3ccc4nc(NC(=O)C5CC5)cn4n3)c2)c1	0
Cl.c1ccc(-c2ccc3c(Nc4ccc5[nH]ncc5c4)ccnc3c2)nc1 [GW440137]	7
Cn1cc(-c2[nH]c3cc(NC(=O)[C@H](N)C4CCCCC4)cc4c3c2C=NNC4=O)cn1	11
CCn1c(-c2nonc2N)nc2c(C#CC(C)(C)O)ncc(OCCCCN)c21.O=C(O)C(F)(F)F.O=C(O)C(F)(F)F [GSK507274]	0
CN(C)S(=O)(=O)c1cc(-c2ccc3nccc(-c4cccc(S(N)(=O)=O)c4)c3c2)cnc1N [GSK1669921]	32
CCn1c(-c2nonc2N)nc2c(C#CC(C)(C)O)nc(OC[C@H](N)c3ccccc3)cc21 [GSK943949]	0
Cl.c1ccc(-c2ccc3c(Nc4ccc5[nH]ccc5c4)ccnc3c2)nc1 [GW440138]	0
Nc1n[nH]c2cnc(-c3ccccc3)cc12 [SB-642124]	0
O=C(Nc1n[nH]c2cc(-c3ccoc3)ccc12)C1CC1 [SB-738481]	0
FC(F)(F)c1ccc(/C=C/c2cncnc2Nc2ccc3[nH]c(Cc4ccccc4)nc3c2)cc1 [GW709199]	2
CC(C)(C)c1ccc2nccc(Nc3cccc(O)c3)c2c1 [GW856795]	0
COc1cc(Nc2nccc(-c3c(-c4cccc(NC(=O)c5c(F)cccc5F)c4)nn4ccccc34)n2)cc(OC)c1OC [GSK323521]	48
